# Source: PubChem (National Center for Advancing Translational Sciences (NCATS))
# In the library only some 3.8% were active in any assay of this set; here they are far more common.
# Nrf2 ARE act: qHTS of Nrf2 Activators; AREc32 ARE-luciferase reporter (MCF7-derived line), luminescence, 24 h; Potency, µM (highest dose often 46.1 µM), actives largely listed as activators; 410,000 tested, 0.31% active; also: nearly all actives have a fitted effect of over 65% in size
#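 Reporter line AREc32 (ARE-Fluc), seeded overnight in OPTI-MEM with 5% FBS; compound pin-transferred, 24 hr at 37 deg C, 5% CO2; luminescent read-out.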
# mIDH1 inhibitor: qHTS for Inhibitors of mutant isocitrate dehydrogenase 1 (IDH1): qHTS. AID 602179, 2012. Isocitrate dehydrogenase [NADP] cytoplasmic (Homo sapiens), O75874. Potency, µM (highest dose often 76.6 µM), hits mostly inhibitors. IDH1-R132H enzyme, NADPH consumption, diaphorase/resazurin fluorescence. 390,000 tested, 0.093% active; also: nearly all actives have a fitted effect of over 65% in size
# Target sequence (O75874 whole entry R132H, stated change not applied): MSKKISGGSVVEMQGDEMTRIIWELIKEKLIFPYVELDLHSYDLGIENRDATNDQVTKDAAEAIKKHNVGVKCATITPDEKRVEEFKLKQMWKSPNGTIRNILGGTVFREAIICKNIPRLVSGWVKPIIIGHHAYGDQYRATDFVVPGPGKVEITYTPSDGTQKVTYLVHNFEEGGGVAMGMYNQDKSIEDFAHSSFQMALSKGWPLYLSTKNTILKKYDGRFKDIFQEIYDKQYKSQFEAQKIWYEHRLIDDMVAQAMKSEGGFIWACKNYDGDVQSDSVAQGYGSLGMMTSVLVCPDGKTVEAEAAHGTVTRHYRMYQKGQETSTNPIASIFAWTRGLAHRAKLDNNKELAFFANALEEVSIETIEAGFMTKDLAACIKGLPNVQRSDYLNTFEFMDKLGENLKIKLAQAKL
#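 IDH1-R132H (0.5 ug/mL) preincubated 30 min with compound, then NADPH (0.016 mM) and alpha-KG (2 mM) added; 80 min at RT, pH 7.5. Remaining NADPH coupled via diaphorase/resazurin to fluorescence (540/590 nm); concentration-response curves normalized to no-enzyme control.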
# A549 viability: Nrf2 qHTS screen for inhibitors: counterscreen for cytotoxicity; A549 ARE-Fluc cells, CellTiter-Fluor viability, 18-24 h; Potency, µM (top dose mostly 46 µM), usual class: inhibitors; 390,000 tested, 0.16% active; AID 504648, 2011
#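 A549 ARE_Fluc cells in 5% FBS OPTI-MEM were exposed to compounds in concentration-response for 18-24 h at 37 deg C. Viability was read by CellTiter-Fluor fluorescence (Ex 405/Em 525) after 30 min, before the luciferase read.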
# Nrf2 inh: Nrf2 qHTS screen for inhibitors; A549 ARE-Fluc reporter, luciferase luminescence, 18-24 h; Potency, µM (titrated, usually from 46 µM), hits mostly inhibitors; 360,000 tested, 2.1% active; also: nearly all actives have a fitted effect of over 60% in size
#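 Cells were seeded and rested 2 h, then exposed to compounds for 18-24 h. CellTiter-Fluor was read first as a viability measure. BugLite was added 15 min before the final luminescent read of ARE-luciferase activity in A549 cells.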
# ELG1 repair inh: qHTS screen for small molecules that inhibit ELG1-dependent DNA repair in human embryonic kidney (HEK293T) cells expressing luciferase-tagged ELG1 | HEK293T ELG1-luciferase reporter, luminescence, 16 h; DNA damage induced by 5-fluorouridine | Potency, µM (highest dose often 46.1 µM), hits mostly inhibitors | 330,000 tested, 2.3% active; also: nearly all actives have a fitted effect of over 55% in size
#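 In this reporter screen, reduction of luminescence relative to DMSO vehicle indicated activity. Compounds and 5-fluorouridine were added together to 2,000 cells per well, incubated for 16 hr at 37 °C, then developed with ONE-Glo.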
# A number is an active result; i = inactive; ? = inconclusive; nt = no result shown; [ ] = remark or other dose. Calls follow the shape of the dose curve; as a rule, active = well fitted curve in the direction sought with a large enough effect; inconclusive = small, poorly fitted or top-dose-only effect, or another doubt; inactive = no such curve, though single readings can be large; an effect the other way counts as inactive or inconclusive.
SMILES,Nrf2 ARE act,mIDH1 inhibitor,A549 viability,Nrf2 inh,ELG1 repair inh
CCN(CC)C(=O)CSc1nc(-c2cccs2)cc(-c2cccs2)c1C#N,i,i,i,18µM,16µM
CSCCC(c1nnnn1C1CCCCC1)N1CCN(C/C=C/c2ccccc2)CC1 (stereo not given),i,nt,nt,nt,nt
COc1ccc(-c2nc3c4ccccc4[nH]c(=O)n3n2)cc1,i,i,i,?,nt
COc1cccc(C2=CC(c3ccc(C)cc3)n3ncnc3N2)c1 (stereo not given),nt,nt,nt,nt,i
CCN(Cc1ccccc1)C(=O)CCS(=O)(=O)c1cc2c(cc1Cl)NC(=O)CO2,i,i,i,i,i
CC(C)Oc1ccc(CNS(=O)(=O)c2csc(C(N)=O)c2)cc1,i,i,i,15µM,?
CCn1c(C)nc2cc(-c3nnc(-c4c(-c5ccccc5)noc4C)o3)ccc21,i,i,i,i,21µM
CCc1ccc(-c2csc(NC(=O)C3CCCO3)c2C(=O)OC(C)C)cc1 (stereo not given),i,i,i,?,i
COc1ccccc1NC(=O)CN(Cc1ccco1)C(=O)c1ccc(-n2nc(C)cc2C)cc1,i,i,i,i,23µM
CC(SC1=NS(=O)(=O)c2ccccc21)C(=O)O (stereo not given),nt,nt,i,i,nt
Cc1ccc(-c2c(C)n3c4c(=O)n(C)c(=O)n(C)c4nc3n2CCCO)cc1,i,i,i,18µM,nt
Cc1ccccc1-c1nc(-c2cccnc2)no1,12.6µM,i,i,?,?
Fc1cccc(F)c1/C=C/c1ccc2ccccc2n1,?,i,i,?,?
C=Cc1nc(Nc2cc(F)cc(F)c2)nc(NC2CCCC2)n1,nt,nt,i,i,nt
Cc1ccc(NC(=O)c2ccc(F)cc2)cc1S(=O)(=O)N1CCCCCC1,i,i,i,?,16.4µM
C/C(=N\NC(=O)c1ccc(NS(=O)(=O)c2cccs2)cc1)c1ccncc1,i,i,i,i,i
CCN1C(=O)/C(=C2/C=Cc3ccccc3N2CC)SC1=S,?,i,?,i,i
O=C(C1c2ccccc2Oc2ccccc21)N1CCN(c2ccc(Cl)cc2)CC1,i,i,?,26µM,?
COc1cccc(CNC(=O)C2CCC(=O)N(C3CC3)C2)c1OC (stereo not given),i,i,i,i,i
CC[C@@]1(O)C(=O)OCc2c1cc1n(c2=O)Cc2cc3c(CN(C)C)c(O)ccc3nc2-1,i,i,?,2.3µM,nt
CN(Cc1ccccc1)S(=O)(=O)c1ccc2[nH]c3c(c2c1)CCCCC3,i,i,i,16.4µM,nt
COc1ccccc1CNC(=O)CCC1N=C2c3ccccc3N=C(SCC(N)=O)N2C1=O (stereo not given),i,i,i,nt,nt
C/C(=N\NC(=O)C1CCCN(S(=O)(=O)c2ccccc2)C1)c1ccncc1 (stereo not given),i,i,i,i,i
N#Cc1cccc(NC(=O)c2cc(C3CCCCN3C(=O)c3cccs3)on2)c1 (stereo not given),i,nt,nt,nt,nt
CC(=O)c1c(C)[nH]c(C(=O)OCc2ccc(Br)cc2)c1C,i,i,i,?,18.3µM
SMILES,Nrf2 ARE act,mIDH1 inhibitor,A549 viability,Nrf2 inh,ELG1 repair inh
COc1ccc(-n2c(SCC(=O)Nc3sc4c(c3C#N)CCCC4)nnc2-c2ccccc2OC)cc1,i,i,i,?,26µM
CC(=O)N1CCN(c2ccc(NC(=O)c3ccc4c(c3)OCCO4)cc2Cl)CC1,i,i,i,?,?
COc1ccc(CNC(=O)C(C)N2CCN(S(=O)(=O)c3ccccc3F)CC2)cc1 (stereo not given),i,i,i,i,i
CN(C)CCCN=c1cc(-c2ccccc2)oc2ccc(Cl)cc12,14µM,i,i,i,?
Cc1ccccc1NC(=O)CSc1cn(CC(=O)N2CCCCCC2)c2ccccc12,i,i,i,i,nt
Cc1oc(C)c2c(=O)cc(-c3ccc4c(c3)OCO4)cc(OC(=O)c3ccccc3Br)c12,i,i,i,i,nt
O=S(=O)(c1ccccc1)c1nc(-c2ccccc2)oc1N1CCN(c2cccc(Cl)c2)CC1,i,i,i,i,nt
O=C(Nc1sc2c(c1C(=O)NCc1ccco1)CCCC2)c1cc(=O)c2ccccc2o1,i,nt,i,?,nt
Cc1ccc(S(=O)(=O)/N=C(/NNC(=O)c2cccc(Cl)c2)c2ccccc2)cc1,?,i,i,?,?
Fc1ccc(-c2nnc3ccc(N4CCc5ccccc5C4)nn23)cc1,i,i,i,?,18.4µM
CCC1CCCCN1Cc1nc2c(c(=O)n(C)c(=O)n2C)n1Cc1c(F)cccc1Cl (stereo not given),nt,nt,i,i,nt
CC(C)CC(=O)OCc1cc(=O)n2nc(C3CCCCC3)sc2n1,i,i,i,?,nt
CCC(C)(C)c1ccc(OCCCC[n+]2ccccc2)c(C(C)(C)CC)c1,i,i,?,23µM,18µM
c1ccc2c(c1)OCc1cn[nH]c1-2,i,i,?,i,i
FC(F)(F)c1cc(-c2ccco2)nc(NCc2cccs2)n1,?,i,i,i,i
Cc1ccc(S(=O)(=O)Nc2nc3ccccc3nc2N2CCOCC2)cc1,i,i,i,i,i
COc1ccc(NC(=O)Cn2c(=O)n(Cc3ccc4c(c3)OCO4)c(=O)c3ccc(C(=O)NC4CCCCC4)cc32)cc1,i,i,i,i,nt
CCOc1ccc(N(CC)C(=O)c2cc3c(s2)-c2ccccc2OC3)cc1,i,i,i,?,nt
O=[N+]([O-])c1ccc(O)c(/C=N/NC(=S)Nc2ccc(Cl)cc2Cl)c1,i,i,i,i,2.9µM
COC(=O)c1ccc(OCC(=O)c2ccc(O)cc2O)cc1,i,i,i,8.2µM,?
Cc1cc(C)c(C(=O)/C=C/c2cccc3ccccc23)c(=O)[nH]1,i,i,?,18.4µM,14.6µM
O=C(CCN1C(=O)c2ccccc2Sc2ncccc21)Nc1ccc(F)cc1,i,i,i,i,nt
COCCn1c(N)c(C(=O)NCc2cccs2)c2nc3ccccc3nc21,i,i,i,23.1µM,?
CCOc1cccc(CC(=O)N2CCc3c([nH]c4ccccc34)C2c2ccc(C)cc2)c1OCC (stereo not given),i,i,i,nt,nt
O=C(c1ccc2c(=O)n(-c3ccccc3)c(=O)[nH]c2c1)N1CCN(Cc2cccs2)CC1,nt,nt,i,i,nt
O=C(Nc1nnc(C2CC2)o1)c1ccc(S(=O)(=O)N2CCCc3ccccc32)cc1,i,i,i,10.3µM,7.31µM
O=C(Cc1cccc([N+](=O)[O-])c1)Nc1cccc(C(=O)N2CCOCC2)c1,i,i,i,i,i
CC[C@@H]1C=C(C)C[C@H](C)C[C@H](OC)[C@H]2O[C@@](O)(C(=O)C(=O)N3CCCC[C@H]3C(=O)O[C@H](/C(C)=C/[C@@H]3CC[C@@H](O)[C@H](OC)C3)[C@H](C)[C@@H](O)CC1=O)[C@H](C)C[C@@H]2OC,nt,nt,nt,nt,8.2µM
O=C(CNC(=O)c1ccccc1)OC(C(=O)Nc1cc(C(F)(F)F)ccc1Cl)c1ccccc1 (stereo not given),i,i,i,i,i
CC(=NNC(=S)Nc1ccc(C)cc1)c1ccccn1,i,i,12µM,?,nt
